Screening results deposited in PubChem BioAssay by several laboratories.
ATG4B inh: ATG4B (human) cysteine protease inhibition. 340,000 compounds, 0.51% hits. ATG4B cleavage of LC3-PLA2, NBD-HPC fluorescence, 1 h. inhibition, % at 8.33 µM. Q9Y4P1; in the data active means inhibition above about 40%
Target sequence (Q9Y4P1 whole entry, looked up): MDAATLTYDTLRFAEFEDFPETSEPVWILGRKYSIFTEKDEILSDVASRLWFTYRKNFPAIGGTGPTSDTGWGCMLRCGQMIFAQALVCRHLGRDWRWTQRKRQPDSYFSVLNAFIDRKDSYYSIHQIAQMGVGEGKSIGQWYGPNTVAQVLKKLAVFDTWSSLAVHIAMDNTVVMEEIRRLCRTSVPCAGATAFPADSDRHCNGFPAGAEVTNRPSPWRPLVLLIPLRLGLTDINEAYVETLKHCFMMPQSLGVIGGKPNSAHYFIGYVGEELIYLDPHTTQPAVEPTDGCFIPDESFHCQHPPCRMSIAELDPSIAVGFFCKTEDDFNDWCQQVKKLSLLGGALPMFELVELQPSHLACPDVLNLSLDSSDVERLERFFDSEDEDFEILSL
AI-2 QS mod: modulates the Vibrio harveyi AI-2 quorum sensing system; 300,000 compounds, 0.4% hits; activity change, % at 7.5 µM; Vibrio harveyi JMH597 AI-2 luminescence/OD600 ratio, 9 h; stronger effect = lower value; strain lacks LuxN and CqsS sensors; 0 = neutral-control median; in the data active means activity change below about -75%, passing the limit was not always enough;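 further: luminescence divided by OD600 gain over 9 h not by final OD600 alone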
V-ATPase pH: alters yeast V-ATPase proton transport; S. cerevisiae, pHLuorin cytosolic pH fluorescence; response, % at 10 µM; 350,000 compounds, 0.37% hits; AID 504577; in the data active means response mostly above about 7.3%, no sharp cut-off; inactive means mostly below about 5.4%; further: actives read high
SUMO Mot1 rescue: SUMOylation pathway inhibition by Mot1-301 growth rescue | S. cerevisiae Mot1-301 growth rescue, ATP luminescence, 38.5C; percent above DMSO median, 100 means doubled | growth rescue, % at 18.8 µM | 320,000 compounds, 1% hits | AID 2716;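 active means every valid replicate shows activation above 250% relative to neutral control wells; inactive means the rest, any valid replicate at or below 250%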;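 further: OY570 slx delta 5 strain wells were the positive control but not used for scaling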
Efflux pump mplx: blocks antifungal efflux pumps in multiplex yeast assay. AID 485275. 330,000 compounds, 0.44% hits. inhibition, % at 10 µM. S. cerevisiae Candida pump triplex, Nile Red efflux;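 active means plate passing quality check with inhibition over a set limit, or well fluorescence over plate mean plus 4 SD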;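 further: Nile Red retained in pooled yeast measured as flow cytometry median fluorescence; 0% = buffer negative control and 100% = Enniatin B positive control; higher means more Nile Red kept so more efflux inhibition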
VATPase regulator: yeast V-ATPase proton transport regulation. 980 compounds, 2% hits. shares compounds with V-ATPase pH. response, % at 10 µM. AID 602197. S. cerevisiae pHLuorin cytosolic pH; in the data active means response above about 24%;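 further: plate controls were vehicle wells for no effect and positive control wells for full effect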
Numbers without * were called inactive; . = not tested or not shown. Most compounds without a hit are left out; they make up all but 2.5% or so of the library.

SMILES	ATG4B inh	AI-2 QS mod	V-ATPase pH	SUMO Mot1 rescue	Efflux pump mplx	VATPase regulator
CCOc1ncccc1C(=O)Nc1ccc2c(c1)OCCCO2	0.8	.	-2.0	.	.	.
Cc1nn(-c2ccc(Cl)cc2)c(=O)c2c(C)noc12	-5.7	32.7	-0.8	17.6	0.1	-2.1
CCS(=O)c1scc(-c2ccc(Cl)cc2)c1C#N (configuration not stated)	-2.1	18.6	9.0*	21.2	-0.2	-0.3
CCN(CC)c1ccc(C2C(C(=O)OC)=C(C)NC(C)=C2C(=O)OC)cc1	-8.2	24.6	-0.2	0.3	-0.1	.
Cc1ccc(N(CC(=O)Nc2ccccc2-c2ccccc2)S(=O)(=O)c2ccccc2)cc1	37.5	23.1	0.5	-0.7	0.1	.
Cc1nn(CCCC(=O)NCc2ccccc2)c(=O)c2nn(-c3ccccc3)c(C)c12	5.0	17.0	0.5	-3.1	-0.3	.
COc1ccc(NC(=O)c2ccc(-n3cncn3)c([N+](=O)[O-])c2)cc1OC	3.6	28.8	4.8	-8.4	0.0	.
O=C(O)C1CC=CCC1C(=O)NNc1c(Cl)cc(Cl)cc1Cl (configuration not stated)	-5.4	-2.2	11.6*	-15.1	0.2	0.9
COc1cc(C(=O)Nc2cccc(C)c2C)ccc1OCC(=O)N1CCOCC1	-7.6	.	2.1	-15.6	-0.2	.
CCOc1cc(/C=N/NC(=O)c2cccc(S(=O)(=O)N3CCCC3)c2)ccc1OCC(=O)N(C)C	-2.1	-2.2	18.7*	63.5	0.0	-3.1
CCOc1ccccc1-n1c(SCC(=O)N(C(C)C)C(C)C)nnc1-c1cccnc1	-2.6	16.9	18.2*	10.8	0.0	-5.1
O=C(CCCN1C(=O)/C(=C/c2ccccc2Cl)SC1=S)NNC(=O)c1ccncc1	-1.3	7.7	-9.0	1.9	0.0	.
CCCN1CCN(S(=O)(=O)c2ccc(-n3cnnn3)cc2)CC1	6.8	9.5	-0.3	.	-0.1	.
COc1ccc(N2CCN(C(=O)c3ccc(S(=O)(=O)N4CCCCCC4)cc3)CC2)cc1	7.2	.	12.9*	.	.	-1.1
COc1ccc(CNC(=O)CN(c2ccc(C)cc2)S(=O)(=O)c2c(C)nn(C)c2C)cc1	-4.4	-3.0	2.0	6.4	-0.2	.
Cc1cc(NS(=O)(=O)c2ccc(NC(=O)/C=C/c3ccccc3)cc2)nc(C)n1	-1.6	.	2.7	-16.0	0.1	.
CC(OC(=O)c1ccccc1C(=O)N(C)c1ccccc1)C(=O)Nc1ccccc1[N+](=O)[O-] (configuration not stated)	-6.7	22.3	-0.4	-0.3	0.1	.
COc1ccc(S(=O)(=O)N2CCN(Cc3c[nH]c4ccccc34)CC2)cc1	-6.0	1.5	7.8*	-19.5	0.0	0.8
COC(=O)C1=C(C)NC(=O)NC1c1cn(-c2ccccc2)nc1-c1cccs1 (configuration not stated)	-12.9	12.4	-5.8	.	0.0	.
O=c1ccc(OCCOc2ccccc2)nn1-c1ccccc1	-4.3	20.9	14.7*	5.3	-0.1	6.5
CCOC(=O)Cn1c(=O)cnc2ccccc21	-2.9	23.0	2.6	3.7	0.0	-3.9
COCCCNC(=S)N/N=C/c1ccc(O)cc1	1.4	14.6	12.9*	-3.1	0.3	0.4
O=C(C1CCCCC1)N1CCC(CO)(Cc2ccccc2Cl)CC1	-6.1	-4.1	8.6*	-0.7	-0.1	2.0
Cn1ncc(SCc2ccccc2)c(Cl)c1=O	-7.1	17.0	7.2	-0.4	0.0	.
COc1ccc2nc3sc(C(=O)NCCCN4CCc5ccccc5C4)cc3cc2c1	-19.5	-2.1	0.9	50.0	0.0	.
SMILES	ATG4B inh	AI-2 QS mod	V-ATPase pH	SUMO Mot1 rescue	Efflux pump mplx	VATPase regulator
Cc1ccc(S(=O)(=O)NC(=O)NC(C)c2ccc(F)cc2)cc1 (configuration not stated)	-7.3	33.9	-1.6	-16.6	0.3	.
O=C(CCCc1ccccc1)N=C1SC2CS(=O)(=O)CC2N1c1ccccc1 (configuration not stated)	-4.3	41.0	-2.0	-19.2	0.0	.
C/C=C/c1ccc(OCC(=O)O)c(OC)c1	3.4	32.5	-0.3	-1.0	0.1	.
O=C(O)C1CCC1C(=O)Nc1nc(-c2ccc(Cl)s2)cs1 (configuration not stated)	7.5	38.8	12.4*	-8.2	-0.3	0.3
Cc1onc(-c2ccccc2)c1C(=O)NC1CCCCC1C (configuration not stated)	.	.	9.2*	.	.	-4.1
COc1ccccc1Nc1nnc(SCc2nnc(-c3cc(OC)c(OC)c(OC)c3)o2)s1	-20.2	20.2	-2.4	127.0	0.5	.
COc1ccccc1/C=N\Nc1cn[nH]c(=O)c1Cl	-12.3	14.7	.	.	-0.1	.
CCOC(=O)Cn1c(-c2ccc(Cl)nc2)nc2ccccc21	17.2	33.8	0.3	6.1	-0.1	1.1
Cc1noc(C)c1CSCC(=O)Nc1ccc(S(=O)(=O)C(F)F)cc1	-6.8	19.9	1.4	8.3	0.2	.
Nc1nnc(SCC(=O)Nc2ccc(N3CCOCC3)c(Cl)c2)s1	2.5	29.1	7.4*	10.3	0.0	-1.0
Cc1ccc(O)c(CNc2nccs2)c1	6.0	-38.8	1.8	16.0	-0.1	.
O=C(Nc1ccc(C(=O)OC2CCCCC2)cc1)c1ccncc1	-5.6	.	4.6	7.8	0.1	.
CCN(CC)C(=O)C1=C(C)N(Cc2ccc(C(C)(C)C)cc2)C(=O)C(CC(=O)NCc2cccs2)C1 (configuration not stated)	.	.	1.7	.	.	.
N#CC1=C(N)Oc2cc(O)ccc2C1c1cccs1 (configuration not stated)	5.1	5.6	-3.4	84.4	-0.1	.
COc1ccc(-n2ccn(CC(=O)Nc3ccc(OC)cc3OC)c(=O)c2=O)cc1	4.1	24.6	9.4*	-1.3	-0.1	3.4
Cc1nn(CC(=O)OCC(=O)NCCc2ccc(F)cc2)c(C)c1[N+](=O)[O-]	0.9	.	9.9*	1.2	-0.1	-4.4
O=C(Cc1ccc(F)cc1)Nc1ccc(S(=O)(=O)N2CCCC2)cc1	-3.4	-47.3	-5.5	-25.2	-0.1	.
CN1C(=O)N(C)C2(c3ccccc3)Nn3c(s/c(=C/c4ccccc4)c3=O)=NC12c1ccccc1 (configuration not stated)	1.9	5.8	23.2*	-1.1	0.2	-0.5
CCOC(=O)N1CCC(NS(=O)(=O)c2ccc(C#N)cc2)CC1	-6.0	22.9	-0.4	7.5	0.0	.
COc1ccc(CC(=O)OC(C)C(=O)c2ccc(C)cc2)cc1 (configuration not stated)	10.3	13.9	8.3*	-4.8	0.7	-2.6
COc1ccc(CNC(C)CCc2ccccc2)cc1 (configuration not stated)	2.7	11.7	-1.1	-1.6	-0.1	.
Cc1ccsc1-c1nc(CN(C)C(C2CC2)C2CC2)c(C)o1	11.5	48.7	18.1*	0.2	-0.1	0.5
CN(C)C(=O)CSc1nnc(Cc2ccc([N+](=O)[O-])cc2)o1	-2.3	-1.9	1.6	6.6	0.1	.
O=[N+]([O-])c1c(NCc2ccccc2)cc(N2CCc3ccccc3C2)c2nonc12	29.0	22.7	5.8*	.	-0.1	2.1
CCOC(=O)CN1CC23C=CC(O2)C(C(=O)Nc2ccc(OC)cc2OC)C3C1=O (configuration not stated)	0.6	6.0	-0.9	31.2	-0.1	.
